IDE cell inh = inhibitors of human insulin-degrading enzyme in cells. P14735. inhibition, % at 5.59 µM. 320,000 tested, 0.41% active. HEK cells, FAbetaB cleavage, fluorescence polarization;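 active = percent inhibition above the average of all tested compounds plus 3 SD, set per screening campaign, cut at about 16% in these data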;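 note: IDE supplied by intact live HEK cells; FP after avidin binding of uncleaved biotin substrate so inhibition keeps polarization high; 0% = DMSO wells and 100% = 60 µM reference IDE inhibitor Ii1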
IDE act = IDE (human) activation, cell-based; P14735; HEK cells, FAbeta-B cleavage, fluorescence polarization; 0% vehicle, 100% cell-free pure enzyme wells; activation, % at 5.96 µM; 340,000 tested, 0.073% active;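 active = activation above the mean of all tested compounds plus 3 SD, set per screening campaign, cut at about 17% in these data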
CRFR2-BP ag = CRF-BP/CRF-R2 complex agonism | AID 588473 | 350,000 tested, 0.46% active | activation, % at 13.2 µM | HEK293 CRF-R2/CRF-BP, calcium dye fluorescence (FLIPR); percent of saturating CRF peptide response;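 active = activation of at least 50%, plus an integration ratio under a set limit after plate pattern correction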;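 note: plate controls were neutral control wells without compound for no effect and CRF at EC100 for full effect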
TPT1 inh = blocks Candida albicans tRNA 2'-phosphotransferase; recombinant caTPT1, FP RNA substrate dephosphorylation; inhibition, % at 5 µM; 300,000 tested, 0.81% active; AID 1962;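 active = inhibition above the mean of all tested compounds plus 3 SD, set per screening campaign, cut at about 24% in these data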;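 note: plate controls were DMSO alone for no effect and ferristatin control at 100 nM for full effect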
HNF4A DNA FP = change in binding of human HNF4 alpha to DNA; AID 1224865; 360,000 tested, 0.3% active; activity change, % at 10 µM; HNF4a-FITC DNA binding, fluorescence polarization, 1 h; in the data active = activity change above about 30%, passing the limit was not always enough
Target sequence (P41235 whole entry, looked up): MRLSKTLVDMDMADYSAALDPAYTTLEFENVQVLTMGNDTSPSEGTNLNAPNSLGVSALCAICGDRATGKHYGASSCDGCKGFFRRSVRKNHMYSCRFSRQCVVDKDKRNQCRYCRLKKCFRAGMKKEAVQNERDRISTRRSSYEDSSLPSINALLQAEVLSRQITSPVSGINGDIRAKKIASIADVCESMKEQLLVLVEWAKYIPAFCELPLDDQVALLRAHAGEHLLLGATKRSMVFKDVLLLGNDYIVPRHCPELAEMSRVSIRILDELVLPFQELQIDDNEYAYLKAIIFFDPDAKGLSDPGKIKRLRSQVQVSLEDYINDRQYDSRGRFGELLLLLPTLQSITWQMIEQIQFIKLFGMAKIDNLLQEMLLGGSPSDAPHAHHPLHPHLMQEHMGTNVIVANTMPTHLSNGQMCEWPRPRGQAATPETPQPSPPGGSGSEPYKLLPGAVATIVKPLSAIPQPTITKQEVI
* hit, by the source's call; x = not tested or not shown. Most compounds without a hit are left out; they make up all but 1.4% or so of the library.

SMILES	IDE cell inh	IDE act	CRFR2-BP ag	TPT1 inh	HNF4A DNA FP
CCn1ncc(Br)c1C(=O)Nc1cc(C)on1	x	2	-1	x	-1
CC(=O)Nc1cc2c(cc1Br)-c1ccccc1C2	x	-2	-2	x	-2
Cc1ccc(/C=C2\Oc3c(ccc(O)c3CN3CCN(CCO)CC3)C2=O)cc1	-4	0	86*	1	1
O=C(NN=Cc1c(O)ccc2ccccc12)c1ccncc1	x	-69	149*	x	143
O=C1NC(=S)S/C1=C\c1cc(Cl)cc(Cl)c1O	x	-136	83*	x	28
CCOC(=O)Cn1nnc(-c2ccccc2)n1	-2	2	0	1	0
CN1/C(=C/C2CC(=O)NC2=O)C(C)(C)c2ccccc21 (configuration not stated)	-3	2	2	-6	9
CC1(c2ccc(OC(F)F)cc2)NC(=O)N(CC(=O)Nc2cccc(F)c2)C1=O (configuration not stated)	-2	4	136*	1	-2
S=c1[nH]ncn1/N=C/c1ccc(Br)cc1	-1	2	-1	-4	0
C=CCOc1ccc(CNC(C)(C)C)cc1OC	1	5	4	-1	51*
O=C(Nc1ncc(S(=O)(=O)c2ccc([N+](=O)[O-])cc2)s1)c1cccc2ccccc12	-2	2	112*	-2	2
Cc1cc(C(=O)COc2ccccc2C(N)=O)c(C)n1C	2	-1	0	4	-2
CCCS(=O)(=O)NC(=O)C1(C)CCN(C(=O)/C=C/c2ccccc2)C1 (configuration not stated)	x	x	x	x	-2
COCCn1c(-c2ccco2)nc2nc3ccccc3nc21	9	1	5	4	-1
CCc1nc2ccc(C(=O)Nc3cccc(NS(C)(=O)=O)c3)cn2c1N(CC)Cc1cccc(Br)c1	x	x	x	x	-3
O=C(c1ccc(Cl)cc1)N(Cc1ccccc1F)N1C(=O)CCCC1=O	5	10	-1	0	3
COc1ccc(C(=O)c2sc(Nc3cccc(OC)c3)c(C(=O)Nc3cccc(C)c3C)c2N)cc1	5	12	121*	-4	0
CC1=CC(C)(C)Nc2ccc(C)cc21	-4	3	2	-4	-2
Cc1cc(=O)c2ccccc2n1CC(=O)NCc1ccccc1	6	1	-1	-8	30*
COCCNC(=S)N(CCO)Cc1cc2cc3c(cc2[nH]c1=O)OCCO3	9	-12	-1	3	-1
CCN(CC)c1ccc2c(-c3ccc(S(=O)(=O)O)cc3S(=O)(=O)[O-])c3ccc(=[N+](CC)CC)cc-3oc2c1	-56	27*	55*	-138	-85
O=C(NC1CCCCC1)C(c1ccccc1F)n1c(=O)c(-c2ccco2)nc2ccccc21 (configuration not stated)	x	x	x	x	34*
COC(=O)NNC(=O)c1ccc(Cl)cc1Cl	0	3	-1	-1	3
CC1(C)OC(c2ccccc2)=C/C(=C/C=C2C(=O)c3ccccc3C2=O)O1	6	-11	1	-5	84*
CN(C)c1ccc(/C=N/N(CCO)C2=NS(=O)(=O)c3ccccc32)cc1	12	-33	140*	-2	131
SMILES	IDE cell inh	IDE act	CRFR2-BP ag	TPT1 inh	HNF4A DNA FP
COc1ccc(C(=O)NNC(=S)NC(=O)c2ccc(Br)o2)cc1OC	2	9	10	4	3
CC(c1ccccc1C(O)(c1ccccc1)c1ccccc1)N(C)C (configuration not stated)	2	0	93*	2	3
C=CCn1c(=O)/c(=C/c2cc(OC)c(OC)c(OC)c2)s/c1=C(/C#N)c1nc2ccccc2n1C	2	9	62*	-12	3
COC(=O)c1ccccc1NC(=O)CCn1c(=O)oc2ccccc21	3	8	0	-5	2
O=C1NC(=O)/C(=C/c2ccc(-c3cccc([N+](=O)[O-])c3)o2)S1	x	3	-8	x	-29
CCc1ccc(-c2csc3[n+]2CCN3C(C)=O)cc1	2	-14	-2	-3	-1
Cc1onc(-c2ccccc2)c1C(=O)NNC(=S)NC(=O)c1ccc2c(c1)OCO2	7	4	86*	3	1
CCCC[C@@H]1CNCCN1CCc1cc(C(F)(F)F)cc(C(F)(F)F)c1	5	5	2	1	0
CC1(c2nnnn2-c2ccc3c(c2)OCCO3)CCC(=O)N1CCc1ccccc1F (configuration not stated)	x	x	x	x	3
Cc1c(N2C(=O)/C(=C/c3ccc(N(C)C)cc3)N(C)C2=S)c(=O)n(-c2ccccc2)n1C	x	-20	23	x	55*
Cc1cccc(NC(=O)c2ncn3c2C(=O)N(C)CC3)c1	x	x	0	x	-1
CCOc1ccc2noc3c2c1C(=O)c1ccccc1-3	-11	44*	0	-92	-89
COc1ccc(/C=C2/SC(=S)N(CCCC(=O)Nc3ccccc3C(=O)O)C2=O)cc1	-32	22*	0	1	0
CCc1ccc[n+](-c2[nH]c(=O)sc2/C=N/NC([S-])=Nc2ccccc2)c1	1	-3	85*	-41	-87
CC(=O)Nc1ccc(NC(=O)COC(=O)c2n[nH]c3ccccc23)cc1	2	19*	-1	-7	10
COc1ccc(NC(=O)C(c2cc3c(cc2[N+](=O)[O-])OCO3)N(C)c2ccccc2)cc1 (configuration not stated)	5	1	90*	-4	1
O=C(NNC(=S)Nc1ccc(Cl)cc1)c1ccccc1OC(F)F	9	-5	51*	-1	2
CCN1CCN(C(=O)CN2C(=O)COc3ccc(C)cc32)CC1	-3	-2	3	0	3
O=C(NCc1cccc(C(F)(F)F)c1)c1csc(COCCO)n1	x	x	x	x	1
Cc1cc(C)n2c(SC(C)C(=O)NC3(C#N)CCCCC3)nnc2n1 (configuration not stated)	5	6	-1	x	-5
CC1(C(=O)Nc2ccc3[nH]ncc3c2)CCN1C(=O)C1(c2ccccc2)CC1 (configuration not stated)	x	x	x	x	-3
COc1cc(/C=C/C(=O)/C=C(O)/C=C/c2ccc(O)c(OC)c2)ccc1O	15	-15	130*	x	117*
O=c1[nH]c(=O)n(Cc2ccco2)c2c1C(C(F)(F)F)(C(F)(F)F)N=C(CCC1CCCCC1)N2	5	3	1	1	-2

Source: PubChem BioAssay (several laboratories)
